Measured values as given in PubChem BioAssay (NCATS).
Where “and” joins values, the source holds several entries; their conditions need not be identical. Equal entries are not always repeated. Records with an inconclusive call do not appear. Calls of active or inactive are those of the source. Unless noted, the call rests on the fitted dose curve; in most records, active means well fitted curve in the direction sought with a large enough effect; inconclusive means small, poorly fitted or top-dose-only effect, or another doubt; inactive means no such curve, though single readings can be large; an effect the other way counts as inactive or inconclusive.

Legend:
[1] = AP1 Signaling Pathway (AID 357; active means well fitted curve in either direction with a large enough effect, not every such curve was filed as active;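 further: ME-180 reporter cells stimulated with EGF at its EC50 level; on the % scale 0 is the no-effect control and ±100 the full control effect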); conditions: ME-180 AP-1-bla reporter, EGF-induced, beta-lactamase ratio, 5 h; at 7.69 µM (top of the series) unless noted
Outline: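 A ratiometric CCF4 readout (405 nm excitation; 460 and 530 nm emission) quantified AP-1-driven beta-lactamase in ME-180 cells after 5 h with compound and EC50 EGF; AC50 values were derived for activators and inhibitors.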

[2] = molecular target: Cytochrome P450 1A2 (Homo sapiens) (UniProt P05177); assay: p450-cyp1a2 (AID 410; calls by dose curve;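 further: -100% = full effect of reference inhibitor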)
Sequence of Cytochrome P450 1A2 (Homo sapiens) (P05177 whole entry, looked up): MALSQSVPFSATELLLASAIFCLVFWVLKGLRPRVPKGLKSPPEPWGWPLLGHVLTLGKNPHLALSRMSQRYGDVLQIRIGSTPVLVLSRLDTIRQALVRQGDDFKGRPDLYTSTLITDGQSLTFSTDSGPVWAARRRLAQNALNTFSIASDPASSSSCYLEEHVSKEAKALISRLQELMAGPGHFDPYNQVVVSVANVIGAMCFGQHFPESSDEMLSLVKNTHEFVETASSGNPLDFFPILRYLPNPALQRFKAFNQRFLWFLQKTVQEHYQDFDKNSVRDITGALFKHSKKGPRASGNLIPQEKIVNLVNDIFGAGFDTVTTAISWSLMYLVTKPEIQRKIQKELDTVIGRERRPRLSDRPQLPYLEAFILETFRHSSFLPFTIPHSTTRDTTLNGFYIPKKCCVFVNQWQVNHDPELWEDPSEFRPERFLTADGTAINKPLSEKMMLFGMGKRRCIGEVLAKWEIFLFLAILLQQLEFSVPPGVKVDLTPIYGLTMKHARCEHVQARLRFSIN
Outline: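 20nM CYP1A2 with 100uM Luciferin-ME (at Km) in 100mM KPO4; compound preincubated 10 min, NADPH regeneration added, 60 min at room temperature. Luciferin quantified by luminescence after detection reagent; normalized to 57 uM furafylline.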

[3] = NFAT Signaling Pathway (AID 444; active means well fitted curve in either direction with a large enough effect, not every such curve was filed as active;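 further: carbachol stimulus at about its EC50 of 1 µM final; on the % scale 0 is the no-effect control and ±100 the full control effect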); conditions: Jurkat NFAT-bla M1, carbachol, beta-lactamase ratio, 5 h; at 7.69 µM (top of the series) unless noted
Outline: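 Jurkat cells with NFAT-driven β-lactamase reporter and co-expressed M1 receptor, stimulated with carbachol (final 1 uM, ~EC50), compound titration, 5 h at 37 °C. CCF4 loaded 1 h at RT; 460/530 nm ratio gave %activity and AC50.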

[4] = Stat Signaling Pathway (AID 446; active means well fitted curve in either direction with a large enough effect, not every such curve was filed as active;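 further: ME-180 cervical cancer cells given 40 pM IL-6 alongside compound; SIE-controlled beta-lactamase reporter measured as 460/530 nm FRET emission ratio; on the % scale 0 is the no-effect control and ±100 the full control effect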); conditions: ME-180 SIE beta-lactamase reporter, IL-6 stimulated, 5 h; at 7.69 µM (top of the series) unless noted
Outline: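 Reporter line: ME-180 cervical carcinoma, SIE-beta-lactamase. Treatment: compound with 40 pM IL-6, 5 hrs, 37 C, in low-serum OPTI-MEM with 10 mM HEPES pH 7.3. Detection: 460/530 nm fluorescence.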

[5] = molecular target: Glucocorticoid receptor (Homo sapiens) (UniProt P04150); assay: GR-GFP Redistribution (AID 450;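 active means compounds whose dose series gives a full or clear partial fitted curve of increased nuclear translocation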; further: potency means the concentration at half of the fitted maximal effect); conditions: U2OS GR-GFP nuclear translocation, laser cytometry, 2 h
Sequence of Glucocorticoid receptor (Homo sapiens) (P04150 whole entry, looked up, the tested form may be a part): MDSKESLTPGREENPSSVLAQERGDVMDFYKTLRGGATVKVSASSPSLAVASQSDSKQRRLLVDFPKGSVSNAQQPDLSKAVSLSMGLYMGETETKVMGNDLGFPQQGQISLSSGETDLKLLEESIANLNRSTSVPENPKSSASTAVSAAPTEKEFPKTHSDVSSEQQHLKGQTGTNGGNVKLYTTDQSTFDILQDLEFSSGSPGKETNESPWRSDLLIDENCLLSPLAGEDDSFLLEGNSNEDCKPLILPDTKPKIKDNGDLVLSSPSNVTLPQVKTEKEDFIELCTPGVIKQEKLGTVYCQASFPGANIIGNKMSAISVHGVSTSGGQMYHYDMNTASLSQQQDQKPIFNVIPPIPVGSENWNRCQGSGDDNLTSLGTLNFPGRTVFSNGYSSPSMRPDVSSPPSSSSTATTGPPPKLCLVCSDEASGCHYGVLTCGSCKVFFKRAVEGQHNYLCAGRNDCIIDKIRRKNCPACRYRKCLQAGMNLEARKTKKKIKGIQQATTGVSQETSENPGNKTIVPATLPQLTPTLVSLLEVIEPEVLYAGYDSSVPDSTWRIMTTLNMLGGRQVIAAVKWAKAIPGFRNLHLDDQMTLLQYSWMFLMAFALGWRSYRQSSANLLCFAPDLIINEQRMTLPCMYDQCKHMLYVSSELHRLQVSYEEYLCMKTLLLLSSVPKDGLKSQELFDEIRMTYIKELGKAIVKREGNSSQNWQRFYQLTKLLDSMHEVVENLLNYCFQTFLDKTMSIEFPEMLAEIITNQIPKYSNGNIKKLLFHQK

[6] = molecular target: Glucocorticoid receptor (Homo sapiens) (UniProt P04150); assay: GR-EFC Redistribution (AID 451; calls by dose curve; further: potency means the concentration at half of the fitted maximal effect); conditions: CHO-K1 GR-EFC translocation, beta-gal luminescence, 2 h
Outline: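 CHO-K1 cells expressing nuclear EA and GR-ED fragments of b-gal; compounds titrated up to 46 uM final, 2 h at 37 C. GR nuclear translocation read as complemented b-gal luminescence after 1 h RT detection.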

[7] = molecular target: Mitogen-activated protein kinase 10 (Mus musculus) (UniProt Q61831); assay: JNK3 AlphaScreen Assay (AID 530; active means well fitted curve in either direction with a large enough effect, not every such curve was filed as active;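 further: kinase came from lysate of stimulated human HepG2 cells; signal reports phosphorylation of biotinylated GST-cJun 1-79 at Ser73 with 10 µM ATP; on the % scale 0 is the no-effect control and ±100 the full control effect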)
Outline: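 Pre-activated (IL-1β/TNFα) JNK3 in HepG2 lysates phosphorylates biotin-GST-cJun(1-79), 10 uM ATP; anti-phospho-cJun(Ser73) AlphaScreen read at room temperature, pH 7.6 Tris buffer. Compounds pre-incubated 15 min as titrations.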

[8] = molecular target: 3',5'-cyclic-AMP phosphodiesterase 4B (Homo sapiens) (UniProt Q07343); assay: qHTS Assay for Inhibitors of PDE-IV (AID 607; active means well fitted activation curve with a large enough effect in the main read-out, with a control signal flat, not every such curve was filed as active; further: % of control where 0% means no effect)
Sequence of 3',5'-cyclic-AMP phosphodiesterase 4B (Homo sapiens) (Q07343 whole entry, looked up): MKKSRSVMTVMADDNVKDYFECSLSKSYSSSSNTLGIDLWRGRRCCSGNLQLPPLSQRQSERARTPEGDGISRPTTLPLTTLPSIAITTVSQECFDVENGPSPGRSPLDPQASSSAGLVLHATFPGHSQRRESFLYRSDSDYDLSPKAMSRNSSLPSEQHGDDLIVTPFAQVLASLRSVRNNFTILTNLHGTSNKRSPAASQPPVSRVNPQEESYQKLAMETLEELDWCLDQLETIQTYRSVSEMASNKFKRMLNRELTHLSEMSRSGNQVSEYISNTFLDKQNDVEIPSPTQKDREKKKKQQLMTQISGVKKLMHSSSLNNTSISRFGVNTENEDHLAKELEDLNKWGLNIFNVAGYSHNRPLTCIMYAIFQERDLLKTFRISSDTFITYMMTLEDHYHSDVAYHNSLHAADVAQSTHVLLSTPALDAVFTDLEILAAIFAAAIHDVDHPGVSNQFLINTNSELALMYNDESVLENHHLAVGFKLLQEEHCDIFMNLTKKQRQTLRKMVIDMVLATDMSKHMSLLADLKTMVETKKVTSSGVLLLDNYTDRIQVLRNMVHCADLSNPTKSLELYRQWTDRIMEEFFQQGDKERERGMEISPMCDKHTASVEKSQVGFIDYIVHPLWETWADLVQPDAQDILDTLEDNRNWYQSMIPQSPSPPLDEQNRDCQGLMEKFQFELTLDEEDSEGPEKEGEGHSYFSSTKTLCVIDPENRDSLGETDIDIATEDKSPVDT
Outline: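 Cell-based read-out of cAMP via a modified cyclic nucleotide-gated channel and membrane potential dye (535/590 nm) in HEK293 cells expressing PDE4 endogenously. Compounds tested up to 22.9 uM final; 100 uM RO 20-1724 reference.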

[9] = qHTS Assay for Lipid Storage Modulators (AID 1519; calls by dose curve); conditions: Drosophila S3 cells, BODIPY lipid droplet/cell ratio, laser cytometry, cells loaded with oleic acid
Outline: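 Cells seeded at 5,000 per well were treated with compounds over a concentration series and loaded with oleic acid (400 uM, as added). Lipid droplet fluorescence (488 nm excitation, 500-530 nm channel) was read by laser-scanning cytometry and normalized to 20 uM Triacsin C.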

[10] = molecular target: ATP-dependent 6-phosphofructokinase (Trypanosoma brucei brucei) (UniProt O15648); assay: qHTS Assay to Find Inhibitors of T. brucei phosphofructokinase: hit validation (AID 492961)
Sequence of ATP-dependent 6-phosphofructokinase (Trypanosoma brucei brucei) (O15648 whole entry, looked up): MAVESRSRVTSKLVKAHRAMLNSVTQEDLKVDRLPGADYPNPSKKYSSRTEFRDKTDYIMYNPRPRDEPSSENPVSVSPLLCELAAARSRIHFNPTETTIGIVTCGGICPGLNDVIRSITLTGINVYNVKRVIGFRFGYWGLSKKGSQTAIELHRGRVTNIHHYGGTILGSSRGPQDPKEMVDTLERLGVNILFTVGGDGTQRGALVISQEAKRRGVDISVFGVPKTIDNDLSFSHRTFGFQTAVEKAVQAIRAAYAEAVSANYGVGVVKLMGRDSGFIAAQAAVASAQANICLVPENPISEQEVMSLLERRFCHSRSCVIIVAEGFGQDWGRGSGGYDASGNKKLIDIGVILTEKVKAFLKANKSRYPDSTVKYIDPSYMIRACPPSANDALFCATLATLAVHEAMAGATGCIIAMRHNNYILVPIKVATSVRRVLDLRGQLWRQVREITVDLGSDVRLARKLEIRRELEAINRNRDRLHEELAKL
Outline: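 Compounds titrated; %activity normalized to 0x and 1x enzyme controls, curve-fitted. Readout: ADP-Glo luminescence after 45 min room-temperature reaction of 1.25 nM PFK, 0.1 mM ATP, 0.5 mM F6P, pH 8.0.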

[11] = molecular target: Ubiquitin carboxyl-terminal hydrolase 1 (Homo sapiens) (UniProt O94782); assay: Inhibitors of USP1/UAF1: Pilot qHTS (AID 504865);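 further: rhodamine fluorescence freed from ubiquitin-rhodamine substrate followed over time; top concentration of the series differs between compounds; on the % scale 0 is the no-effect control and ±100 the full control effect; nearly all actives have a fitted effect of over 35% in size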
Sequence of Ubiquitin carboxyl-terminal hydrolase 1 (Homo sapiens) (O94782 whole entry, looked up): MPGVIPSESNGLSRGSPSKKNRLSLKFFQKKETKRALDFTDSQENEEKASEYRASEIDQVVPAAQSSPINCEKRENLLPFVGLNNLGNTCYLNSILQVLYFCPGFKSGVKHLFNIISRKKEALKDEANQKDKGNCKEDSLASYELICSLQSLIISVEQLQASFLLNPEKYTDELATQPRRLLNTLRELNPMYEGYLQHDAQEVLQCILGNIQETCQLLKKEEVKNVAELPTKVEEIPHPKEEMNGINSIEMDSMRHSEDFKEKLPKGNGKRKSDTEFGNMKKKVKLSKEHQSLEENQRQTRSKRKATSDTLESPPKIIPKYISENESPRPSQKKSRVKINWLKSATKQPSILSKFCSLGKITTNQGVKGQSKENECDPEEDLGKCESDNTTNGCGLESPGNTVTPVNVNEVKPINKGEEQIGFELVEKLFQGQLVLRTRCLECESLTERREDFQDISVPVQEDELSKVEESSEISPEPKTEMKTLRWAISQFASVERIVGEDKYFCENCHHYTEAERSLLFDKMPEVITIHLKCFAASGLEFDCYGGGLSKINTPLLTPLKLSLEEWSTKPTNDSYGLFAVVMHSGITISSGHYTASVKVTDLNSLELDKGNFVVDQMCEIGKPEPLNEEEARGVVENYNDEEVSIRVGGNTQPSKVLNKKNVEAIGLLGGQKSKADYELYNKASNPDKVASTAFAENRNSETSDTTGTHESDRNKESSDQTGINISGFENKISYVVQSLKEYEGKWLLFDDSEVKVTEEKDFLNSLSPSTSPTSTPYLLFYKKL
Outline: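 Kinetic fluorescence assay: 1nM USP1/UAF1, 15 min compound preincubation, then 150nM Ub-Rho; 480/540 nm.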

[12] = molecular target: Luciferin 4-monooxygenase (Photinus pyralis) (UniProt P08659); assay: Biochemical firefly luciferase enzyme assay for NPC (AID 624030);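 further: purified P. pyralis luciferase at 10 nM with luciferin and ATP substrate; 0% = DMSO and -100% = full luciferase inhibition by PTC124 control; nearly all actives have a fitted effect of over 70% in size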
Sequence of Luciferin 4-monooxygenase (Photinus pyralis) (P08659 whole entry, looked up): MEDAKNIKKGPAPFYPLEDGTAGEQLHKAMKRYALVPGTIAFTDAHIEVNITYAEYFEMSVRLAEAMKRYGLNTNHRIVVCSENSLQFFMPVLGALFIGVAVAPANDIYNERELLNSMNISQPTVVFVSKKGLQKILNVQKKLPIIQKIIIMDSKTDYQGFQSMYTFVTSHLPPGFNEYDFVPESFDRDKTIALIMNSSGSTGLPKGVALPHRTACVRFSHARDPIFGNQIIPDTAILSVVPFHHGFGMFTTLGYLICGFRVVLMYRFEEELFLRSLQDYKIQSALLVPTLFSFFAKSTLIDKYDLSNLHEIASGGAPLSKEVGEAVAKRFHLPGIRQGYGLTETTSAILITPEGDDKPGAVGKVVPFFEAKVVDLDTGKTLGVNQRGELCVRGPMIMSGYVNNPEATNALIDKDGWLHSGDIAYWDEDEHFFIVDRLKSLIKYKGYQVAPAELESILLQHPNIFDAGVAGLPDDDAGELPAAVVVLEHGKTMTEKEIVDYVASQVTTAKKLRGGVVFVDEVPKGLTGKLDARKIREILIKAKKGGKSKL
Outline: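 Purified P. pyralis luciferase at 10 nM in 50 mM Tris Acetate (final), luminescence read within 5 minutes of enzyme addition to compounds. Activity normalised to PTC124 versus DMSO; concentration-response curves classed by r2, magnitude and activity.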

[13] = qHTS profiling for inhibitors of Plasmodium falciparum proliferation (AID 504749);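 further: 0% = DMSO vehicle and full inhibition = artemisinin control; nearly all actives have a fitted effect of over 60% in size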; conditions: P. falciparum in erythrocytes, SYBR Green DNA, 72 h
Outline: (§1)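 P. falciparum-infected erythrocytes (0.3% parasitemia, 2.5% hematocrit) incubated with compound 72 h at 37 C, 5% CO2. Parasite DNA detected by SYBR Green after lysis, overnight at room temperature; normalised to 0.29 uM artemisinin and DMSO.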

CP238 = assay: as above; conditions: P. falciparum in erythrocytes, SYBR Green DNA, 72 h; series mostly up to 12.8 µM
Outline: as §1

CP262 = assay: as above; conditions: P. falciparum in erythrocytes, SYBR Green DNA, 72 h; series mostly up to 12.8 µM
Outline: as §1

CP325 = assay: as above; conditions: P. falciparum in erythrocytes, SYBR Green DNA, 72 h; series mostly up to 12.8 µM
Outline: as §1

ECU = assay: as above; conditions: P. falciparum in erythrocytes, SYBR Green DNA, 72 h; series mostly up to 12.8 µM
Outline: as §1

FAB9 = assay: as above; conditions: P. falciparum in erythrocytes, SYBR Green DNA, 72 h; series mostly up to 12.8 µM
Outline: as §1

HB3 = assay: as above; conditions: P. falciparum in erythrocytes, SYBR Green DNA, 72 h; series mostly up to 12.8 µM
Outline: as §1

JCK = assay: as above; conditions: P. falciparum in erythrocytes, SYBR Green DNA, 72 h; series mostly up to 12.8 µM
Outline: as §1

[14] = measured here: cell count channel max response
[15] = measured here: lipid channel max response

CC(=O)Nc1c(I)c(C(=O)N[C@H]2[C@@H](O)[C@H](O)[C@H](CO)O[C@@H]2O)c(I)c(N(C)C(C)=O)c1I
inactive: activity change, negative = inhibition [1] 9.89% [at 17.2 µM] | Potency [2] | activity change, negative = inhibition [3] -0.843% [at 17.2 µM] | activity, negative = inhibition [4] -3.76% [at 17.2 µM] | Potency [5] > 20.6 µM | Potency [6] > 20.6 µM | Potency [7] | Potency [8] | activity change, negative = inhibition ([9]; at 25.7 µM (top of the series)) -0.4% | outcome [10] | Potency [11] | outcome [12] | activity, negative = inhibition ([13]; at 12.8 µM (top of the series), parasite line A) 8.5% | activity, negative = inhibition ([13]; at 12.8 µM (top of the series), parasite line B) 4.91% | Potency (CP238) | Potency (CP262) | Potency (CP325) | Potency (ECU) | Potency (FAB9) | Potency (HB3) | Potency (JCK)
-8.07%: max response [9, 14]
-5.12%: max response [9, 15]

COC(=O)C1OC(=O)C2OC23[C@]2(C)C(O)CC4C(C)(C)C(OC(C)=O)CC(OC(C)=O)[C@@]4(C)C2CC[C@@]13C (some centres undefined)
17.7% and 13.2%: max response [9, 15]
17.5% and 7.5%: max response [9, 14]
inactive: activity change, negative = inhibition ([9]; at 57.5 µM (top of the series)) -1.67% and 3.12% | Potency [11]

CC1(C)S[C@@H]2[C@H](NC(=O)[C@H](C(=O)O)c3ccsc3)C(=O)N2[C@H]1C(=O)O
inactive: activity change, negative = inhibition [1] -4.81% [at 17.2 µM] and 2.77% [at 17.2 µM] | Potency [2] | activity change, negative = inhibition [3] -7.87% [at 17.2 µM] and 25.2% [at 17.2 µM] | activity, negative = inhibition [4] 6.96% [at 17.2 µM] and -0.401% [at 17.2 µM] | Potency [5] > 20.6 µM | Potency [6] > 20.6 µM | Potency [7] | Potency [8] | activity change, negative = inhibition ([9]; at 25.7 µM (top of the series)) 1.08% | Potency [11] | outcome [12] | activity, negative = inhibition ([13]; at 28.7 µM (top of the series), parasite line A) -4.85% | activity, negative = inhibition ([13]; at 28.7 µM (top of the series), parasite line B) 17.9% | Potency (CP238) | Potency (CP262) | Potency (CP325) | Potency (ECU) | Potency (FAB9) | Potency (HB3) | Potency (JCK)
-8.09%: max response [9, 15]
-10.5%: max response [9, 14]
